Results filed as inconclusive are left out. The source made the active and inactive calls. The calls were made as follows, unless noted: active = hit-call score of the fitted dose curve at least 0.9, where 1 is the maximum; inactive = score below 0.9.
What was measured:
[1] = target: Paired box protein Pax-6 (Homo sapiens) (UniProt P26367); assay: ATG_Pax6_CIS: Attagene CIS-FACTORIAL HepG2 Assay for human Paired Box 6 (PAX6) (AID 2282956); details: HepG2 CIS-FACTORIAL PAX6 reporter transcription, RNA readout; actives raise or lower the signal
In short: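 Values derive from bidirectional curve fitting of reporter mRNA signal relative to DMSO. HepG2 cells bearing transfected cis-regulated MRTUs were exposed for 24 h; transcripts were read by RT-PCR and capillary electrophoresis.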

[2] = ATG_PXRE_CIS: Attagene CIS-FACTORIAL HepG2 Assay for human Pregnane X Receptor Element (PXRE) (AID 2282957); details: HepG2 Attagene CIS-FACTORIAL PXRE reporter, mRNA; actives raise or lower the signal
In short: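 Bidirectional activity, baselined to DMSO, derived from reporter mRNA fluorescence (RT-PCR plus capillary electrophoresis) in HepG2 cells bearing cis-promoter reporter units, 24 h exposure.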

[3] = ATG_RORE_CIS: Attagene CIS-FACTORIAL HepG2 Assay for human RAR-related Orphan Receptor Element (RORE) (AID 2282959); details: HepG2 Attagene cis-factorial RORE reporter, mRNA; actives raise or lower the signal
In short: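 Readout: fluorescent reporter mRNA by RT-PCR plus capillary electrophoresis, 24 h after dosing transfected HepG2 cells. Endogenous transcription factor activity on a cis promoter element is measured. Gain or loss of signal fitted against DMSO.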

[4] = ATG_Sox_CIS: Attagene CIS-FACTORIAL HepG2 Assay for human SRY-box transcription factor (SOX) (AID 2282960); details: HepG2 Attagene cis-factorial SOX reporter, mRNA; actives raise or lower the signal
In short: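 Read-out: fluorescent RT-PCR products of SOX1-linked reporter transcripts resolved by capillary electrophoresis, fitted bidirectionally against DMSO. Transiently transfected HepG2 cells, 24 h after chemical exposure, endogenous transcription factor activity.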

[5] = ATG_SREBP_CIS: Attagene CIS-FACTORIAL HepG2 Assay for human Sterol Regulatory Element Binding (SREBP) (AID 2282962); details: HepG2 Attagene cis-factorial SREBP reporter, mRNA; actives raise or lower the signal
In short: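 Values derive from bidirectional curve fitting with DMSO as baseline. The underlying measurement is reporter mRNA from cis-element-regulated units in transiently transfected HepG2, quantified by RT-PCR and capillary electrophoresis after 24 h exposure.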

[6] = target: Signal transducer and activator of transcription 3 (Homo sapiens) (UniProt P40763); assay: ATG_STAT3_CIS: Attagene CIS-FACTORIAL HepG2 Assay for human Signal Transducer and Activator of Transcription 3 (STAT3) (AID 2282963); details: HepG2, Attagene cis-factorial STAT3 reporter transcription; actives raise or lower the signal
In short: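 Cis-factorial format: endogenous transcription factors in HepG2 drive transfected reporter units. After 24 h treatment, reporter RNA was reverse-transcribed, amplified, FAM-labelled and HpaI-digested before CE analysis; activity scored in both directions against DMSO.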

[7] = ATG_TA_CIS: Attagene CIS-FACTORIAL HepG2 Assay for human TA Basal Promoter (AID 2282964); details: HepG2 Attagene CIS-factorial TA basal promoter reporter; actives raise or lower the signal
In short: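 Transfected HepG2, 24 h compound exposure; RNA → RT-PCR → FAM primer extension → HpaI cut → CE fluorescence. Gain/loss-of-signal fitted against DMSO negative control. Background-control readout.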

[8] = ATG_TCF_b_cat_CIS: Attagene CIS-FACTORIAL HepG2 Assay for human T-Cell-Factor with beta-catenin (TCF/b-cat) (AID 2282965); details: HepG2 TCF/beta-catenin cis-reporter transcription, actives raise or lower the signal
In short: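 Endogenous TCF/LEF activity read as reporter transcript level via RT-PCR and capillary electrophoresis fluorescence in transfected HepG2, 24 h exposure; gain or loss of signal fitted against DMSO controls.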

[9] = ATG_TAL_CIS: Attagene CIS-FACTORIAL HepG2 Assay for human TAL Basal Promoter (AID 2282966); details: HepG2 Attagene cis-factorial TAL promoter reporter; actives raise or lower the signal;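 also: background control endpoint measuring basal TAL promoter reporter mRNA not a specific factor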
In short: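 Human hepatoma HepG2 cells, transfected with promoter-regulated reporter units, were treated 24 h. Reporter transcript levels, measured through RT-PCR and capillary electrophoresis, were fitted for gain or loss relative to DMSO.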

[10] = ATG_VDRE_CIS: Attagene CIS-FACTORIAL HepG2 Assay for human Vitamin D Receptor Element (VDRE) (AID 2282968); details: HepG2 VDRE cis-reporter transcription, actives raise or lower the signal
In short: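 Measures endogenous factor activity through cis-element-driven reporter transcripts in transiently transfected HepG2. Cells are treated 24 h; reporter mRNA is quantified by RT-PCR and capillary electrophoresis; fitting is bidirectional.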

[11] = target: Nuclear receptor subfamily 1 group I member 3 (Homo sapiens) (UniProt Q14994); assay: ATG_CAR_TRANS: Attagene TRANS-FACTORIAL HepG2 Assay for human Constitutive Androstane Receptor (CAR) (AID 2282969; active = hit-call score of the fitted dose curve at least 0.9, where 1 is the maximum;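 also: activators raise reporter mRNA above DMSO so AC50 marks induction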); details: HepG2 Attagene TRANS-FACTORIAL CAR reporter
In short: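 Signal is reporter mRNA induction relative to DMSO, measured 24 h after dosing by RT-PCR with fluorescent primer extension and capillary electrophoresis. Human HepG2 liver cells carried transiently transfected chimeric NR-Gal4/GAL4-UAS reporter constructs.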

[12] = target: Estrogen receptor (Homo sapiens) (UniProt P03372); assay: ATG_ERa_TRANS: Attagene TRANS-FACTORIAL HepG2 Assay for human Estrogen Receptor alpha (ERa) (AID 2282970; active = hit-call score of the fitted dose curve at least 0.9, where 1 is the maximum); details: HepG2 Attagene TRANS ERa GAL4 reporter, mRNA
In short: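 Signal derives from fluorescence of labelled reporter PCR fragments separated by capillary electrophoresis. HepG2 cells transiently carrying multiple GAL4-UAS reporter units were treated 24 hours, and induction above DMSO baseline was fitted as activity.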

[13] = target: X-box-binding protein 1 (Homo sapiens) (UniProt P17861); assay: ATG_Xbp1_CIS: Attagene CIS-FACTORIAL HepG2 Assay for human X-box Binding Protein 1 (XBP1) (AID 2282972); details: HepG2 XBP1 cis-element reporter, Attagene multiplex; actives raise or lower the signal
In short: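 Human hepatoma HepG2, cis-element reporter system, 24 h treatment; mRNA quantified by RT-PCR/CE fluorescence; fit relative to DMSO.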

[14] = ATG_M_19_TRANS: Attagene TRANS-FACTORIAL HepG2 Assay for M19 Transcription Factor (Internal Marker) (AID 2282974; active = hit-call score of the fitted dose curve at least 0.9, where 1 is the maximum); details: HepG2 Attagene TRANS-FACTORIAL M19 internal marker reporter
In short: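 24 h chemical exposure of transiently transfected HepG2 (MRTU library). RNA → oligo(dT) RT → PCR → 6-FAM labelling → HpaI cut → CE fluorescence. Positive-direction fit vs DMSO baseline; background internal-marker readout.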

[15] = target: Estrogen-related receptor gamma (Homo sapiens) (UniProt P62508); assay: ATG_ERRg_TRANS: Attagene TRANS-FACTORIAL HepG2 Assay for human Estrogen-Related Receptor gamma (ERRg) (AID 2282977; active = hit-call score of the fitted dose curve at least 0.9, where 1 is the maximum;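 also: hits increase reporter signal over DMSO so potencies reflect activators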); details: HepG2 Attagene TRANS reporter, ERRg transactivation
In short: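 Readout: fluorescent reporter-mRNA fragments resolved by capillary electrophoresis after RT-PCR and HpaI cut. Cells: transiently transfected HepG2 carrying GAL4-UAS reporters driven by exogenous NR-Gal4 chimeras, dosed 24 h. Activity fitted upward relative to DMSO baseline.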

[16] = target: Transcription factor Sp1 (Homo sapiens) (UniProt P08047); assay: ATG_Sp1_CIS: Attagene CIS-FACTORIAL HepG2 Assay for human Specificity Protein 1 (Sp1) (AID 2282961); details: HepG2 Sp1 cis-reporter transcription, actives raise or lower the signal
In short: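 Read-out: fluorescence of 6-FAM-labeled, HpaI-digested RT-PCR products separated by capillary electrophoresis. HepG2 cells carried transfected cis-element reporter units and were exposed to chemicals for 24 h; gain or loss of signal fitted relative to DMSO.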

[17] = ATG_TGFb_CIS: Attagene CIS-FACTORIAL HepG2 Assay for human Transforming Growth Factor (TGF) (AID 2282967); details: HepG2 Attagene CIS TGFb reporter, mRNA transcription; actives raise or lower the signal
In short: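 Readout: fluorescently labeled reporter cDNA fragments resolved by capillary electrophoresis after RT-PCR. Transfected HepG2 cells dosed for 24 h; endogenous TF activity at TGFB1-linked cis element; gain or loss fitted relative to DMSO.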

[18] = ATG_GAL4_TRANS: Attagene TRANS-FACTORIAL HepG2 Assay for GAL4 (Internal Marker) (AID 2282976; active = hit-call score of the fitted dose curve at least 0.9, where 1 is the maximum); details: HepG2 Attagene TRANS GAL4 internal marker reporter
In short: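 Liver HepG2 line bearing multiplexed GAL4-UAS reporter constructs; 24 h chemical treatment. Transcripts were quantified as fluorescent fragments on capillary electrophoresis after RT-PCR and HpaI cut, with activity fitted upward from DMSO.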

[19] = target: Steroid hormone receptor ERR1 (Homo sapiens) (UniProt P11474); assay: ATG_ERRa_TRANS: Attagene TRANS-FACTORIAL HepG2 Assay for human Estrogen-Related Receptor alpha (ERRa) (AID 2282971; active = hit-call score of the fitted dose curve at least 0.9, where 1 is the maximum); details: HepG2 Attagene TRANS reporter, ERRa transactivation
In short: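 Signal gain relative to DMSO for an ERRa-Gal4 chimeric receptor, read as reporter mRNA by RT-PCR/capillary electrophoresis. Human HepG2 liver cells, transient multiplex reporter transfection, 24 h chemical exposure.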

Measured: AC50

Chain of Estrogen receptor (Homo sapiens) (P03372 whole entry, looked up, the tested form may be a part): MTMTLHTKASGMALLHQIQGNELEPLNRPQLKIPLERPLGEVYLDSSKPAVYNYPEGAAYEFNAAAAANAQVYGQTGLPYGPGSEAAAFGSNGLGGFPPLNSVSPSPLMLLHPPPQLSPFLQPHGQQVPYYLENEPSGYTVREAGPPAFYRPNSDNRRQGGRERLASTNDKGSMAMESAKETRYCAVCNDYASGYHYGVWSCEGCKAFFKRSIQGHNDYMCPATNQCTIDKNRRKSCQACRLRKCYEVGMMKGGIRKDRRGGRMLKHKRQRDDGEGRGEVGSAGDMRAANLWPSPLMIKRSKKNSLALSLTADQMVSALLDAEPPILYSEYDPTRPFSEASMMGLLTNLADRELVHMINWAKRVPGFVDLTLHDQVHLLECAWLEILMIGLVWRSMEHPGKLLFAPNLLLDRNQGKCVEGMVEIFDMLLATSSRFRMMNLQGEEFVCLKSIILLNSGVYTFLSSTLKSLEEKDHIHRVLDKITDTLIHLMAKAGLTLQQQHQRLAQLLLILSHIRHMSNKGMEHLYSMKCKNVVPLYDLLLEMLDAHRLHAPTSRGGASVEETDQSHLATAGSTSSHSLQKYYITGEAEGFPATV
Chain of Signal transducer and activator of transcription 3 (Homo sapiens) (P40763 whole entry, looked up): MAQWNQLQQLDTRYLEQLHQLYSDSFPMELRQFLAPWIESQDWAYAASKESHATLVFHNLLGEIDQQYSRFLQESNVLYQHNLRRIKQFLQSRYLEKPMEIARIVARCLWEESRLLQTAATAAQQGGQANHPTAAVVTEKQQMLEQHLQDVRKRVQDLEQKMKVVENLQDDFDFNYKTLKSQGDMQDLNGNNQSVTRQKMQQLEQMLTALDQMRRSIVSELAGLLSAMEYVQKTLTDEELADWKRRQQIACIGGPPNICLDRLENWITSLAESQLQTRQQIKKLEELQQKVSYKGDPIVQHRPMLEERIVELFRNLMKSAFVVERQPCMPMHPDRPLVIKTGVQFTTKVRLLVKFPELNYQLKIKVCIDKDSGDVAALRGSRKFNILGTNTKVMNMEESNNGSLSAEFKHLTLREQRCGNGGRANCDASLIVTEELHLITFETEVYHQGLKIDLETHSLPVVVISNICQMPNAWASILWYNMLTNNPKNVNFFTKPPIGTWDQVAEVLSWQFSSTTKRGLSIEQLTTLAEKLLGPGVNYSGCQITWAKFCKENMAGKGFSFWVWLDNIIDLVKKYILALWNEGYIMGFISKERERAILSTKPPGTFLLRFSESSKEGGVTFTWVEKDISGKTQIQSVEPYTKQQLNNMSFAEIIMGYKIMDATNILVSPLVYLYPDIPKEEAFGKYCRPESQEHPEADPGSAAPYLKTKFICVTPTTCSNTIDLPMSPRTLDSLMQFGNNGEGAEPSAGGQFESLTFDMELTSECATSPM
Chain of X-box-binding protein 1 (Homo sapiens) (P17861 whole entry, looked up): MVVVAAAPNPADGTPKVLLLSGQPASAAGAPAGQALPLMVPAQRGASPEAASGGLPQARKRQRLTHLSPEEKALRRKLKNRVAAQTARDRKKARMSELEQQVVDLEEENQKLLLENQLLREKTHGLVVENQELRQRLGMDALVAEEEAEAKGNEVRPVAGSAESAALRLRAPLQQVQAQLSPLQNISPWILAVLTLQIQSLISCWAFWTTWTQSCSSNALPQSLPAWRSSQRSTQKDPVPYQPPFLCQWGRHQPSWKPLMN
Chain of Nuclear receptor subfamily 1 group I member 3 (Homo sapiens) (Q14994 whole entry, looked up, the tested form may be a part): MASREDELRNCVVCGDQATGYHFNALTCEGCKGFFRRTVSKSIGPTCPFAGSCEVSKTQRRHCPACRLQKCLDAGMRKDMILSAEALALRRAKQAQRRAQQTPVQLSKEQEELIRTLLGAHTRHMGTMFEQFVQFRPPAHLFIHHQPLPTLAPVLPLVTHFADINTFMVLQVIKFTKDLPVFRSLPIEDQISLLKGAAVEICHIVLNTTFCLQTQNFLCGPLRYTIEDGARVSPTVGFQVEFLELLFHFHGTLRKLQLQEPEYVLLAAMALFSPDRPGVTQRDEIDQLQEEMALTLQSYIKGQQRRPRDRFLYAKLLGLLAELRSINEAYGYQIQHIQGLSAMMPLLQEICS
Chain of Paired box protein Pax-6 (Homo sapiens) (P26367 whole entry, looked up): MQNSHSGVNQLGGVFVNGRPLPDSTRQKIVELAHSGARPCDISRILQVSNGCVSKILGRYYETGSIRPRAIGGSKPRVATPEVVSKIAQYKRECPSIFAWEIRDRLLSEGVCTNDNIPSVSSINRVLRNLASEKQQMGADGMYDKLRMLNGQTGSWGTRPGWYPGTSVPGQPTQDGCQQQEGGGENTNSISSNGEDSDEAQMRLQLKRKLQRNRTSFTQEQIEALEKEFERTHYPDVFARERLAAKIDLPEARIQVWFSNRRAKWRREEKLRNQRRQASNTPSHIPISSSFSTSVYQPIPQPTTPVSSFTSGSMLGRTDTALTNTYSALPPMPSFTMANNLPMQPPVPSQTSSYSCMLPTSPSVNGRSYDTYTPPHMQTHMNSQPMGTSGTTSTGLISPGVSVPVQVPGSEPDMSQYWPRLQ
Chain of Transcription factor Sp1 (Homo sapiens) (P08047 whole entry, looked up): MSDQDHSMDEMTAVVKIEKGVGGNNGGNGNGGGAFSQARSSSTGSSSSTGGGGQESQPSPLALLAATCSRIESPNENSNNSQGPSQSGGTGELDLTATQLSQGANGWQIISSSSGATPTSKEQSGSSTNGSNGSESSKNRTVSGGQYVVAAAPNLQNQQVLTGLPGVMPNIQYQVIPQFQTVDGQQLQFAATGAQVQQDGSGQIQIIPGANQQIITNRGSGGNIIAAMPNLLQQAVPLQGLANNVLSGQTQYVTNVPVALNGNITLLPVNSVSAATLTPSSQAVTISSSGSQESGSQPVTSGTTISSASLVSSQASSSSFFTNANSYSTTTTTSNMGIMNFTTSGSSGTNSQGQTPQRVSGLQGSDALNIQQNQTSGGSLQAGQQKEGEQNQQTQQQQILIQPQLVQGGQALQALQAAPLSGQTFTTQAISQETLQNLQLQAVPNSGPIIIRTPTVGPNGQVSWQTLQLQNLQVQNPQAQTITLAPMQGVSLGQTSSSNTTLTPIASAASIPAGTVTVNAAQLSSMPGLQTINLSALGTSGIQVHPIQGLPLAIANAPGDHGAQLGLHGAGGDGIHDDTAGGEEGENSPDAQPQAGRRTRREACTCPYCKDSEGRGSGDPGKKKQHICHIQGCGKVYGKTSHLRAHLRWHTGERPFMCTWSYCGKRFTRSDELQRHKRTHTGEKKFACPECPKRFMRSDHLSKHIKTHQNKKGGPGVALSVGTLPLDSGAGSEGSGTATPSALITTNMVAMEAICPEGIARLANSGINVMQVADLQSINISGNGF
Chain of Estrogen-related receptor gamma (Homo sapiens) (P62508 whole entry, looked up, the tested form may be a part): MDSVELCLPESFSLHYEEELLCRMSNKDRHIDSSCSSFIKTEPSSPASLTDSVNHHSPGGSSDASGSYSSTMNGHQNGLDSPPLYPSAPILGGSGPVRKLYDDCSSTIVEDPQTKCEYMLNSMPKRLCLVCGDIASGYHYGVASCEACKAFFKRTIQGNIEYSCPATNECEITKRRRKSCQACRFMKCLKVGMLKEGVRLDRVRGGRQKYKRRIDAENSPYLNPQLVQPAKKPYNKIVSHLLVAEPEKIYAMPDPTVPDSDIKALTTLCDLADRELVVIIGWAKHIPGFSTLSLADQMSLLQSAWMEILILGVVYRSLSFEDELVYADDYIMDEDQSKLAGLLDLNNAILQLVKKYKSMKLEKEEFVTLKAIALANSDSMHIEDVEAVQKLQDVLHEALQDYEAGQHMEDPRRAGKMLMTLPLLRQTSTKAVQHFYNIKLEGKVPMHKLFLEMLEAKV
Chain of Steroid hormone receptor ERR1 (Homo sapiens) (P11474 whole entry, looked up, the tested form may be a part): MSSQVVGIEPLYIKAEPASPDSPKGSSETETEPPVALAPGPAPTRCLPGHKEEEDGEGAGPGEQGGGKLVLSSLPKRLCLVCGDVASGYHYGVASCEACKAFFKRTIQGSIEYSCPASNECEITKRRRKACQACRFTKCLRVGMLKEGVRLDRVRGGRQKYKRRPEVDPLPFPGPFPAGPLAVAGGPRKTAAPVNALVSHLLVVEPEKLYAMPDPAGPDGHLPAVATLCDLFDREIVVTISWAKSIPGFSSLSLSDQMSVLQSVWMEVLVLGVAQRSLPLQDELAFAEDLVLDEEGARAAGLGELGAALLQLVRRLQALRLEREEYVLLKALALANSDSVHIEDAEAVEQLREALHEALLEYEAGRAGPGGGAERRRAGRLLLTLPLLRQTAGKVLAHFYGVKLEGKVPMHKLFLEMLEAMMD

O=C1c2cccc(O)c2C(=O)c2c(O)cc(CO)cc21
active: [2] 8.72 µM | [12] 5.81 µM
not listed: [16] | [17] | [18] | [19]
inactive: all other assays above

O=C1CCCC1
active: [2] 62.7 µM
not listed: [3] | [6] | [11] | [12] | [19]
inactive: all other assays above

CC1=CC[C@H](C(C)C)C=C1
active: [2] 1.98 µM
not listed: [3] | [5] | [10] | [15] | [19]
inactive: all other assays above

CCCC(C)CCC(C)=O (centres undefined)
not listed: [7] | [11] | [12] | [14] | [15] | [16] | [19]
inactive: all other assays above

C=C(C)[C@@H]1CCC2=CCC[C@@H](C)[C@]2(C)C1
active: [2] 1.52 µM | [12] 9.59 µM
not listed: [3] | [14] | [15] | [16] | [17] | [18]
inactive: all other assays above

C[Si](C)O[Si](C)(C)O[Si](C)(C)O[Si](C)C
active: [2] 17 µM | [12] 30.3 µM
not listed: [3] | [11] | [14] | [15] | [19]
inactive: all other assays above

O=C1CCC(=O)N1Cl
not listed: [11] | [12] | [15] | [16] | [19]
inactive: all other assays above

O=C(Cl)c1cc(C(=O)Cl)cc(C(=O)Cl)c1
active: [2] 47.6 µM | [10] 46 µM
inactive: [1] | [4] | [16] | [5] | [6] | [7] | [8] | [9] | [13]

CC/C=C\C/C=C\C/C=C\CCCCCCCC(=O)O
active: [1] 100 µM | [2] 181 µM | [3] 48.7 µM | [8] 53.6 µM | [10] 62.7 µM | [13] 160 µM
inactive: [4] | [5] | [6] | [9] | [17] | [12]

— PubChem BioAssay (EPA / NIEHS)
